Source: PubChem (National Center for Advancing Translational Sciences (NCATS))
Tau FP inhib: tau fibrillization inhibition (FP). K18 P301L tau heparin fibrillization, Alexa594 FP, 6 h. Potency, µM (doses to about 57.7 µM), inactives show at the highest dose activity, negative = inhibition, usual class: inhibitors. 280,000 compounds, 0.39% hits; also: potency is read from the fitted curve at half-maximal effect; nearly all actives have a fitted effect of over 55% in size
Target sequence (P10636 561-689 P618L limits assumed): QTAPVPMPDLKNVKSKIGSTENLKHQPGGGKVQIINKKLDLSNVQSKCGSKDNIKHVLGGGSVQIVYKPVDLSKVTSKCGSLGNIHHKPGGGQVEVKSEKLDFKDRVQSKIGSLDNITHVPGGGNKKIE
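FP of Alexa 594-tau after heparin (20 uM) induction. Substrate: human K18 P301L, 15 uM unlabeled, 0.24 uM labeled. Buffer 100 mM sodium acetate pH 7. 6 hr, 37 C.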
Tau fibril ThT: inhibitors of human tau fibril formation, thioflavin T binding | P10636 | recombinant tau K18 P301L, heparin-induced fibrillization, ThT fluorescence | Potency, µM (top dose mostly 57.4 µM), for the others: at the highest dose activity, negative = inhibition, most hits filed as inhibitors | 270,000 compounds, 2.1% hits | AID 1460; also: potency is read from the fitted curve at half-maximal effect; nearly all actives have a fitted effect of over 55% in size
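Recombinant human tau K18 fragment […] carrying P301L, 15 uM unlabeled plus 0.24 uM Alexa 594-labeled, was fibrillized with 20 uM heparin in 100 mM sodium acetate pH 7 for 6 hr at 37 C; 30 uM ThT fluorescence read after 1 hr.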
Coupling enz: counter-screen for Giardia aldolase inhibitors: coupling enzyme system; coupling enzyme system counterscreen, AmpLite Red fluorescence; activity change, negative = inhibition, % at 58.2 µM, hits read low; AID 2472; 290,000 compounds, 0.67% hits; in the data active = activity change below about -30%
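First, compound is pin-transferred into glyceraldehyde-3-phosphate coupling-enzyme reagent at 57.5 uM final and held 10 min at RT. Next, substrate, coupling system and AmpLite Red are added. After 20 min RT, fluorescence (525/598 nm) is read.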
Tau fluor cs: counter-screen for tau fibril formation inhibitors; tau K18 P301L (four-repeat tau fragment) Alexa594 fluorescence, heparin fibrillization; Potency, µM (series often up to 57.7 µM), inactives show top-dose activity change, negative = decrease; 280,000 compounds, 0.93% hits; also: potency is read from the fitted curve at half-maximal effect; nearly all actives have a fitted effect of over 55% in size
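Human K18 P301L tau (15 uM unlabeled plus 0.24 uM Alexa 594-labeled, final) in 100 mM sodium acetate pH 7 was mixed with compound and 20 uM heparin and incubated 6 hr at 37 C.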
Sfp PPTase inh: Sfp phosphopantetheinyl transferase inhibition. Biochemical Sfp PPTase activity, qHTS. Q9F4F7. 310,000 compounds, 3.5% hits. Potency, µM, for the others: largest response in the series, negative = inhibition, most hits filed as inhibitors;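 also: the enzyme is Sfp with the accession as filed and its product quenches rhodamine fluorescence; potency is read from the fitted curve at half-maximal effect; 0% = enzyme reaction without inhibitor and -100% = no enzyme wells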
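Reaction rates are the 30-min fluorescence difference (ex 525, em 598 nm) in wells containing 15 nM Sfp, 5 uM rhodamine-CoA and 12.5 uM BHQ-2-YbbR at pH 7.6 with 10 mM MgCl2.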
* hit, by the source's call; ? = inconclusive; . = no result shown; [ ] = another dose, or the depositor's remark. Shown are actives, neighbours in structure and some others; about 5.2% of the full set was active somewhere. Unless noted, calls follow the shape of the dose curve; as a rule, active = well fitted curve in the direction sought with a large enough effect; inconclusive = small, poorly fitted or top-dose-only effect, or another doubt; inactive = no such curve, though single readings can be large; an effect the other way counts as inactive or inconclusive. Unless noted, % is scaled to controls: 0 for no effect and ±100 for the full control effect.

SMILES	Tau FP inhib	Tau fibril ThT	Coupling enz	Tau fluor cs	Sfp PPTase inh
O=C(CSc1nc2c(c(=O)[nH]1)CCC2)Nc1cccc(O)c1	-10.8%	-2.4%	.	-12.0%	.
CCc1nnc(SCc2ccc(OC)cc2)c2cc3sc(C)cc3n12	12.9%	-12.6%	.	-9.2%	.
CCCCOc1cccc(C(=O)N(Cc2sccc2C)C2CCS(=O)(=O)C2)c1 (stereo not drawn)	5.3%	-8.8%	.	-15.5%	.
CC1=C(C(=O)Nc2ccccc2)C(c2ccccn2)n2nc(SCc3ccccc3Cl)nc2N1 (stereo not drawn)	-8.5%	1.0%	.	-13.7%	.
CCOC(=O)c1c(NC(C)=O)c2c3c(sc2n1Cc1cccc(Cl)c1)CCCC3	0.7%	-0.6%	.	1.0%	.
CCOC(=O)/C(=N\Nc1ccccc1)S(=O)(=O)c1ccccc1	0.1%	-3.9%	-3.2	-21.2%	-17.3%
O=C(CN1C(=O)c2cccnc2Oc2ccc(Cl)cc21)NCCCN1CCCCC1	-0.8%	1.8%	.	6.7%	.
O=S(=O)(NCC(Nc1ccc(Cl)cc1)c1ccccc1)c1ccccc1 (stereo not drawn)	-1.5%	8.2%	-0.9	8.91µM*[quencher]	33.9%
COc1cc(Br)cc(CNc2ccc(F)c([N+](=O)[O-])c2)c1O	-1.3%	15.8µM*	-10.1	25.1µM*[quencher]	25.1µM*
O=C(Nc1ccccc1)N1CCCC2(CCN(C(=O)c3cc(C(F)(F)F)cc(C(F)(F)F)c3)CC2)C1	.	.	-1.2	.	14.1%
CCCCc1ccc(/C=C2\C(=O)c3ccccc3C(O)=C2C(=O)OCC)cc1	?	17.8µM*	-27.7	?	3.16µM*
CCCCC/C=C\C/C=C\C/C=C\C/C=C\CCCC(=O)O[C@@H](CO)COCCCCCCCCCCCCCCCC	5.2%	-3.3%	0.8	-0.4%	13.7%
CCOc1cccc(C(=O)NCc2ccccc2)c1	-2.2%	2.2%	2.6	-5.2%	13.0%
COc1cc2nc(C3CCC3)nc(N3CCN(c4ccccn4)CC3)c2cc1OC	-0.9%	-3.7%	1.3	1.2%	79.4µM*
CCCCCCCCCCCCCCCCN	.	.	.	.	13.8%
C(=N\Nc1nc(-c2ccccc2)cs1)/c1cccs1	8.2%	14.1µM*	2.7	12.6µM*[quencher]	8.91µM*
COc1ccc(C(=O)Nc2nnc(S(=O)(=O)N3CCC(C)CC3)s2)cc1OC	0.8%	12.6µM*	2.9	?	6.9%
CCCc1nc2c(sc3nc4c(cc32)COC(C)(C)C4)c(=O)n1Cc1ccco1	7.1%	-3.0%	-0.3	-0.3%	28.2µM*
Cc1cc(C)cc(NC(=O)Cn2c(=O)n(Cc3ccc4c(c3)OCO4)c(=O)c3oc4ccccc4c32)c1	?	17.2%	.	-18.7%	.
Cc1nc2c(C(=O)NCc3ccccc3Cl)c[nH]n2c(=O)c1Cc1cccc(Cl)c1	-8.9%	?	.	-29.8%	.
O=C1C(=O)N(CCCN2CCOCC2)C(c2ccc(F)cc2)/C1=C(/O)c1ccccc1 (stereo not drawn)	.	.	4.8	.	3.9%
CCCC[C@]12Cc3ccccc3C(O1)c1c(cc(-c3ccccc3)oc1=O)O2	.	.	-31.5*	.	5.8%
N#Cc1cc2ccc(N3CCOCC3)cc2cc1C#N	-13.0%	?	-42.7*	-13.3%	18.6%
Cc1nonc1CN(C)C(=O)CC1C(=O)NCCN1Cc1c(F)cccc1Cl (stereo not drawn)	9.5%	?	-1.0	23.6%	?
Cc1ccc2nc(N(CCCN(C)C)C(=O)c3sc4ccccc4c3Cl)sc2c1	1.8%	-12.9%	2.3	-3.7%	44.7µM*
SMILES	Tau FP inhib	Tau fibril ThT	Coupling enz	Tau fluor cs	Sfp PPTase inh
Cc1cnc(CNc2ncncc2-c2ccc(N(C)C)cc2)cn1	.	.	-14.6	.	79.4µM*
COc1cc(CNCCc2ccccc2)cc(Cl)c1OCc1ccccc1	-11.3%	-16.9%	-0.8	-19.0%	31.6µM*
COc1ccccc1CNc1ncnc2ccc(-c3ccc(N(C)C)cc3)cc12	?	11.2µM*	-20.4	10µM*[quencher]	?
CN(/N=C/c1ccc(-c2ccc([N+](=O)[O-])cc2)o1)c1ccccc1	.	.	-2.4	.	-4.2%
Cc1ccc(-c2ccc(/C=C/C(=O)c3ccccc3)o2)cc1	-7.4%	12.6µM*	-2.0	-15.1%	11.2µM*
Cc1nn(C(=O)c2ccc(Cl)cc2)c(C)c1S(=O)(=O)N1CCOCC1	8.3%	2.8%	.	7.6%	.
Cc1cccc(Nc2nnc(SCC(=O)Nc3cccc(S(=O)(=O)N4CCCCC4)c3)s2)c1	-25.3%	-10.5%	-3.7	12.6µM*[quencher]	9.1%
CCc1ccccc1OCCSc1nnc(-c2cc(OC)c(OC)c(OC)c2)o1	?	-5.4%	.	-25.3%	.
CC(=O)OC1CC(OC(C)=O)[C@]2(C)C(CC(O)[C@]3(C)C2CC[C@@]2(C)C(c4ccoc4)OC(=O)C4O[C@]432)C1(C)C (stereo partly drawn)	2.6%	-19.8%	-2.6	-16.8%	-6.6%
CCCCCc1ccc(OCCCC[n+]2ccccc2)c(CCCCC)c1	4.2%	-16.2%	2.3	6.3%	35.5µM*
NS(=O)(=O)c1cc(C(=O)N=Nc2c(O)[nH]c3ccccc23)ccc1Cl	0.6%	14.1µM*	-1.2	-29.8%	-2.9%
Cc1ccc(C2NCCS2)cc1 (stereo not drawn)	?	22.4µM*	3.6	-16.0%	-13.2%
CCOc1ccc(C(=O)Nc2ccc(C(=O)OCc3cc(=O)n4c(C)csc4n3)cc2)cc1	-11.3%	17.8%	.	-16.3%	.
C=CCOC(=O)c1[nH]c2c(c1C)C(=O)CC(c1ccco1)C2 (stereo not drawn)	-3.9%	?	-0.6	-4.7%	?
COC(=O)/C(C#N)=C/c1ccc(OC(=O)c2ccccn2)cc1	6.6%	?	-8.2	6.6%	14.1µM*
COc1ccc(CCCC(=O)Nc2cc(C)ccc2OC)cc1	.	.	-1.7	.	-5.5%
O=C(N/N=C/c1sc2ccccc2c1O)c1ccccc1	-7.1%	?	-2.2	?	12.0%
COc1ccc(C(=S)N2CCOCC2)cc1OC(=O)c1ccccc1Cl	.	.	0.5	.	56.2µM*
CC(Cc1ccc(O)c(O)c1)C(C)Cc1ccc(O)c(O)c1 (stereo not drawn)	-2.4%	?	-14.1	15.8µM*[quencher]	39.8µM*
CCOc1cc(N2CCOCC2)c(OCC)cc1NS(=O)(=O)c1ccc(Cl)s1	-11.3%	?	-44.8*	?	-4.3%
Cc1ccc(Nc2c3c(nc4nncn24)CCC3)c(C)c1	?	-2.0%	.	-2.3%	.
Cc1ccc(-c2nnc3sc(C4COc5ccccc5O4)nn23)cc1 (stereo not drawn)	4.5%	-16.4%	-2.3	3.6%	0.5%
COc1cccc(OC)c1C(=O)NC(=S)N1CCCCC1c1cccnc1 (stereo not drawn)	.	.	-1.1	.	-9.9%
